IDE exosite FP: insulin-degrading enzyme (human) exo-site inhibition; P14735; z-score at 20 µM; purified IDE, FL-6b probe fluorescence polarization; hits give low values; actives 6.3% (n = 17,000);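 active means z-score of -3 or lower, meaning strong loss of probe binding signal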;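 further: His-tagged human IDE residues 42-1019 made in E. coli with 30 nM FL-6b probe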
Target sequence (P14735 42-1019 limits assumed): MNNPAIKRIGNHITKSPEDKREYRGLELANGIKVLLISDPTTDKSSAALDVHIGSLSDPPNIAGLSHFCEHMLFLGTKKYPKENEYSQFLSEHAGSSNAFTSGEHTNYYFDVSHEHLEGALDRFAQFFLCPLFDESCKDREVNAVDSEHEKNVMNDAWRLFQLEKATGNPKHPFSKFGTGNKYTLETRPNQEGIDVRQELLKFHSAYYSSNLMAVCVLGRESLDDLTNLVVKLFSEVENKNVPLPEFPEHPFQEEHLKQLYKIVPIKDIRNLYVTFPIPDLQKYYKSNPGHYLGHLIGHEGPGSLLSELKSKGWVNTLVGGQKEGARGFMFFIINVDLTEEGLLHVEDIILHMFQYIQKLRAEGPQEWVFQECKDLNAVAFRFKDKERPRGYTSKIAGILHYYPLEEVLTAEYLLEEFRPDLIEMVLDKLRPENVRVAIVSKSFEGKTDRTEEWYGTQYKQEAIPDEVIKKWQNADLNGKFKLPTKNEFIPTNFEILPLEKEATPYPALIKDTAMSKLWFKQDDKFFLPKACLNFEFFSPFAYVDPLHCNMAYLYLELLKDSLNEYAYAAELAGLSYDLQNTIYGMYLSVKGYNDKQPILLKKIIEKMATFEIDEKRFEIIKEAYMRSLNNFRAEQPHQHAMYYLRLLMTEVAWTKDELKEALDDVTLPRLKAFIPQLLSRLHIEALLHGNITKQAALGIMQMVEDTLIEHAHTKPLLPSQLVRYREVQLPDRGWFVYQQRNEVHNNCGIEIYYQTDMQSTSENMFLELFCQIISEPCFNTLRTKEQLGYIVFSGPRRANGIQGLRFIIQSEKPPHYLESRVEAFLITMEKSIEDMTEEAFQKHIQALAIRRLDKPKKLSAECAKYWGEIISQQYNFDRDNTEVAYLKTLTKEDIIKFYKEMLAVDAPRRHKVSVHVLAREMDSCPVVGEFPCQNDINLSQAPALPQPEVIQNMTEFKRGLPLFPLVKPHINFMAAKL
Starred values were filed as active, the others as inactive; ! = not active in a repeat. This is one part of a sample in which hits are shown more often than they occur.

SMILES | IDE exosite FP
Cc1ccccc1-c1ccc([C@@H]2[C@H](CO)N3C(=O)CN(C(=O)NC4CCCC4)C[C@@H]23)cc1 | -8.1*
O=C(c1ccncc1)N1CC(=O)N2[C@H](CO)[C@H](c3ccc(-c4ccccc4F)cc3)[C@H]2C1 | -4.8*
O=S(=O)(c1ccc(-c2ccccc2)cc1)N1C[C@@H]2N[C@H](C1)C2c1ccc(-c2ccncc2)cc1 (stereo partly specified) | 1.1
O=C(Cc1ccccc1)N1CC(=O)N2[C@H](C1)[C@H](c1ccc(-c3cccc(F)c3)cc1)[C@@H]2CO | 2.6
COCC#Cc1ccc([C@H]2[C@@H](CO)N3C(=O)CN(C(=O)C4CC4)C[C@@H]23)cc1 | 0.2
O=C(c1ccncc1)N1CC(=O)N2[C@H](C1)[C@@H](c1ccc(-c3cccnc3)cc1)[C@@H]2CO | -3.2*
Fc1cccc(-c2ccc(C3[C@H]4CNC[C@@H]3N4Cc3cncnc3)cc2)c1 (stereo partly specified) | 1.3
C/C=C/c1ccc([C@H]2[C@@H](CO)N3CCCCN(C(=O)Nc4ccc(F)cc4)C[C@H]23)cc1 | 3.5
CCCNC(=O)N1CC(=O)N2[C@@H](CO)[C@H](c3ccc(-c4cccc(C)c4)cc3)[C@@H]2C1 | -16*
C[C@@H]1CCn2cc(nn2)COC[C@@H](Cc2ccccc2)NC1=O | 0.082
CC(=O)N1CCCCN2[C@H](CO)[C@H](c3ccc(Br)cc3)[C@@H]2C1 | 3.2
O=C(C1CCCCC1)N1CC(=O)N2[C@H](C1)[C@H](c1ccc(-c3cccnc3)cc1)[C@@H]2CO | -0.0031
Cc1ccccc1S(=O)(=O)N1CCCCN2[C@H](CO)[C@@H](c3ccc(-c4cncnc4)cc3)[C@@H]2C1 | -4.6*
O=S(=O)(c1ccc(F)cc1)N1CCCCN2[C@H](CO)[C@H](c3ccc(C#CC4CC4)cc3)[C@H]2C1 | 1
CC(C)C#Cc1ccc([C@H]2[C@H](CO)N3CCCCN(C(=O)Nc4ccccc4)C[C@@H]23)cc1 | 3.8
O=C(c1ccncc1)N1CCCCN2[C@H](C1)[C@H](c1ccc(C#Cc3ccccn3)cc1)[C@@H]2CO | -2.2
N#C[C@H]1[C@@H](c2ccc(-c3cccc(F)c3)cc2)[C@@H](CO)N1C(=O)c1cccnc1 | -1.1
Cc1cccc(-c2ccc([C@@H]3[C@H](CO)N4CCCCN(C(=O)c5cccnc5)C[C@@H]34)cc2)c1 | -1.4
O=C(c1ccncc1)N1CC(=O)N2[C@@H](CO)[C@@H](c3ccc(-c4cccnc4)cc3)[C@@H]2C1 | 1.8
CCN1CC(=O)N2[C@H](C1)[C@@H](c1ccc(-c3ccccc3F)cc1)[C@@H]2CO | -2.6
COCC(=O)N1CCCCN2[C@H](CO)[C@H](c3ccc(C#Cc4ccccc4)cc3)[C@H]2C1 | -6.3*
COc1ccc(NC(=O)N(C)C[C@H]2OCCCC[C@H](C)Oc3ccc(NC(=O)c4ccncc4)cc3C(=O)N([C@@H](C)CO)C[C@H]2C)cc1 | 0.95
CC(C)C#Cc1ccc([C@H]2[C@@H](C#N)N(C(=O)C3CCC3)[C@H]2CO)cc1 | 0.71
O=C(CN1CCOCC1)N1CC(=O)N2[C@H](CO)[C@@H](c3ccc(-c4cccc(F)c4)cc3)[C@@H]2C1 | -1.9
O=C(Nc1cccc(F)c1)N1CC(=O)N2[C@H](CO)[C@@H](c3ccc(C#CCC4CCCC4)cc3)[C@H]2C1 | 3
SMILES | IDE exosite FP
C[C@@H]1CCCCO[C@H](CN(C)C(=O)Nc2ccc(C(F)(F)F)cc2)[C@@H](C)CN([C@H](C)CO)C(=O)c2cc(NS(=O)(=O)c3cn(C)cn3)ccc2O1 | 1.3
COc1ccc2c3c([nH]c2c1)[C@@H](CO)N(C(=O)Nc1ccc(F)cc1)CC31CCN(C(=O)Cc2ccncc2)CC1 | -0.84
CCC(=O)N(C[C@@H]1N[C@H](CO)[C@@H]1c1ccc(C#C[C@@H](C)O)cc1)C1CCCCC1 | 1.2
CO[C@@H]1CN(C)C(=O)c2cc(NC(C)=O)ccc2OC[C@H](C)N(Cc2ccncc2)C[C@@H]1C | -0.14
CN(C)C(=O)c1cccc(-c2ccccc2[C@@H]2[C@H](C#N)N(C(=O)C3CCC3)[C@H]2CO)c1 | 2.4
CCS(=O)(=O)N1CCCCN2[C@H](CO)[C@@H](c3ccc(-c4ccccc4F)cc3)[C@H]2C1 | 1.9
OC[C@@H]1[C@@H](c2ccc(-c3ccccc3)cc2)[C@@H]2CN(CCC(F)(F)F)CCCCN12 | 0.77
COc1ccc2c3c(n(C)c2c1)[C@H](CO)N(S(=O)(=O)c1cn(C)cn1)CC31CCN(C)CC1 | 1.4
COc1ccccc1NC(=O)N1CC(=O)N2[C@H](CO)[C@@H](c3ccc(C#CC(C)C)cc3)[C@H]2C1 | -2.1
CNC[C@H]1OCCCC[C@@H](C)Oc2ccc(NC(=O)Nc3ccc(OC)cc3)cc2C(=O)N([C@H](C)CO)C[C@H]1C | 2.6
CCS(=O)(=O)Nc1ccc2c(c1)C(=O)N(C)[C@@H]1CC[C@H](CC(=O)NC3CCCCC3)O[C@H]1CO2 | -0.95
CC(C)C#Cc1ccc([C@@H]2[C@@H](CO)N3C(=O)CN(S(=O)(=O)c4ccccc4)C[C@@H]23)cc1 | 0.01
CO[C@@H]1CN(C)C(=O)c2cc(NS(C)(=O)=O)ccc2OC[C@@H](C)N(C(=O)C2CCOCC2)C[C@@H]1C | 0.088
COc1ccc2c3c(n(C)c2c1)[C@H](CO)N(Cc1cccnc1)CC31CCN(C(=O)NC(C)C)CC1 | -3*
CN(C)CC#Cc1ccc([C@@H]2[C@@H](CO)N3C(=O)CN(C(=O)CN(C)C)C[C@H]23)cc1 | -0.1
COc1cccc(S(=O)(=O)N2CCCCN3[C@@H](CO)[C@@H](c4ccc(C#CC(C)C)cc4)[C@@H]3C2)c1 | 0.38
CC=Cc1ccc2n(c1=O)C[C@H]1[C@H](CO)[C@@H](C(=O)N[C@H](C)c3ccccc3)N(C(=O)c3ccccn3)[C@@H]21 (mixture of isomers) | 0.53
COc1ccc(-c2ccc([C@H]3[C@H]4CN(C(=O)C5CCC5)CC(=O)N4[C@H]3CO)cc2)cc1 | -0.16
O=C(NC1CCCCC1)N1CC(=O)N2[C@H](C1)[C@@H](c1ccc(-c3cccc(F)c3)cc1)[C@@H]2CO | -7.9*
O=C1CN(S(=O)(=O)c2ccccc2)C[C@H]2[C@@H](c3ccc(Br)cc3)[C@@H](CO)N12 | -0.54
CC(C)(O)C#Cc1ccc([C@H]2[C@@H](CO)N3CCCCN(C(=O)c4cccnc4)C[C@H]23)cc1 | 2
O=S(=O)(c1ccccc1)N1CCCCN2[C@@H](CO)[C@H](c3ccc(C#Cc4ccccc4)cc3)[C@@H]2C1 | 3.8
Cc1cccc(-c2ccc([C@@H]3[C@H]4CN(Cc5cncnc5)CCCCN4[C@H]3CO)cc2)c1 | -4.7*
O=C(c1ccccn1)N1CC(=O)N2[C@@H](CO)[C@H](c3ccc(C#Cc4ccccc4)cc3)[C@@H]2C1 | -9.7*
Cc1cccc(-c2ccc([C@H]3[C@@H](CO)N4CCCCN(CCC(F)(F)F)C[C@@H]34)cc2)c1 | 0.47
SMILES | IDE exosite FP
CCCC#Cc1ccc([C@@H]2[C@@H](CO)N3C(=O)CN(C(=O)c4cccnc4)C[C@@H]23)cc1 | 0.43
O=C(C1CCC1)N1CC(=O)N2[C@H](C1)[C@@H](c1ccc(Br)cc1)[C@@H]2CO | 0.91
CC(C)CC#Cc1ccc([C@@H]2[C@H](CO)N3C(=O)CN(S(C)(=O)=O)C[C@@H]23)cc1 | 4.5
COc1cccc(-c2ccc(C3[C@H]4CNC[C@@H]3N4C(=O)NC3CCCCC3)cc2)c1 (stereo partly specified) | -3.8*!
O=C(Cc1ccccn1)N1CC2(C1)[C@@H](c1ccccc1)[C@@H](CO)N2C(=O)c1ccncc1 | -3.3*
CN1C(=O)c2cc(NC(=O)Nc3ccccc3Cl)ccc2OC[C@H]2O[C@@H](CC(=O)NCCCN3CCOCC3)CC[C@H]21 | -1.3
CCS(=O)(=O)N1CC(=O)N2[C@H](CO)[C@@H](c3ccc(C#CCC(C)C)cc3)[C@H]2C1 | 1.8

Bioassay records deposited in PubChem BioAssay by Broad Institute.
